# Only some compounds are listed: those with a hit (about 21% of all), similar ones and a draw of the others.
# Shiga toxin inh: Shiga toxin inhibition. Vero cells, Shiga toxin protein synthesis inhibition reporter. inhibition, % at 38.7 µM. hit rate 9.2% among 290,000; in the data active means inhibition mostly above about 28%, no sharp cut-off; inactive means mostly below about 43%; further: 0% is about no effect
# HCV inhibitor: HCV inhibition; Huh7.5.1 HCVcc-Cre infection, luciferase reporter, 44 h; Potency, µM (titrated, usually from 41.8 µM), without a hit: at the highest dose activity change, negative = inhibition, hits mostly inhibitors; hit rate 3.4% among 340,000; further: potency means the concentration at half of the fitted maximal effect; on the % scale 0 is the no-effect control and ±100 the full control effect
#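 Compounds are dispensed onto cells plated 4 h earlier at 1,000 per well, with HCVcc-Cre virus (about 0.5 moi) added next. Following 44 h of culture, luminescent signal is measured for 15 sec after 15 min with substrate at room temperature.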
# CHX counter: counter-screen for Shiga toxin inhibitors: cycloheximide protein synthesis inhibition; max response, %; hit rate 12% among 300,000; cell reporter, cycloheximide protein synthesis inhibition counterscreen; AID 2314; in the data active means max response mostly above about 13%, no sharp cut-off; inactive means mostly below about 14%; further: read at 38.3 µM for the half of the compounds with a filed dose; 0% is about no effect
# Pf growth 96h: P. falciparum growth inhibition at 96 hours | P. falciparum luciferase reporter growth, 96 h | Potency, µM (titrated, usually from 28.7 µM), without a hit: at the highest dose activity change, negative = inhibition, most hits filed as inhibitors | hit rate 6.9% among 320,000; further: potency means the concentration at half of the fitted maximal effect; on the % scale 0 is the no-effect control and ±100 the full control effect
#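 Cell-based qHTS: luciferase-tagged P. falciparum in erythrocytes (2% hematocrit, 0.05% parasitemia final) incubated with compounds for 96 hours, 37 C, 5% CO2; luciferase detection reagent then added and luminescence measured.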
# HCMV antiviral: blocks human cytomegalovirus replication; AID 1259415; hit rate 4.5% among 410,000; HFF cells, HCMV-luciferase reporter, 72 h; active compounds read low; activity change, negative = inhibition, % at 57.5 µM; in the data active means activity change below about -60%; inconclusive means no clear call, values can overlap the other calls; inactive means above about -39%; further: on the % scale 0 is the no-effect control and ±100 the full control effect
#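 Inhibition of viral replication was scored as loss of reporter luminescence in HFFs infected with HCMV-luciferase (MOI 1 PFU/cell) for 72 h; compounds tested at 2 doses, normalized to buffer and Salinomycin controls.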
# Pf growth 48h: P. falciparum growth inhibition at 48 hours (one generation). Potency, µM (doses to about 28.7 µM), for inactives: at the top dose activity change, negative = inhibition, usual class: inhibitors. AID 504832. hit rate 5.9% among 310,000. P. falciparum luciferase growth in erythrocytes, 48 h; further: potency means the concentration at half of the fitted maximal effect; on the % scale 0 is the no-effect control and ±100 the full control effect
#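 Cell-based growth assay: transgenic P. falciparum expressing firefly luciferase, cultured in red cells within RPMI 1640 containing 0.5% w/v Albumax, 24 mM bicarbonate and gentamycin. A drop in luciferase activity indicates inhibition.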
# * hit, by the source's call; ? = inconclusive; . = no result shown. Unless noted, the call rests on the fitted dose curve; in most records, active means well fitted inhibition curve with a large enough effect; inconclusive means small, poorly fitted or top-dose-only effect, or another doubt; inactive means no such curve, though single readings can be large or run the other way.
SMILES,Shiga toxin inh,HCV inhibitor,CHX counter,Pf growth 96h,HCMV antiviral,Pf growth 48h
COC(=O)COc1ccc2cc(-c3ccccc3)c(=O)oc2c1,-2.8,16.6%,-3.0,42.8%,-14.0,?
C=CCn1c(NCc2ccc(OC)cc2O)nc2ccccc21,22.7*,?,32.7*,2.94µM*,28.8,?
Cc1ccc(S(=O)(=O)c2cnc(-c3ccccc3)nc2N2CCN(C)CC2)cc1,6.6,?,-1.9,10.4µM*,-12.1,?
COc1ccc(Cl)cc1NC(=O)c1cc2c(s1)-c1ccccc1OC2,.,.,.,.,-12.5,.
COc1cc(F)ccc1-c1cc(C(=O)Nc2ccc(C)c(NS(C)(=O)=O)c2)[nH]n1,.,.,.,.,-38.5,.
CCOC(=O)C1CCCN(S(=O)(=O)Cc2ccc(Cl)cc2)C1 (stereo unspecified),1.4,-3.8%,1.4,?,-27.7,-11.4%
CC(=O)c1c(C)[nH]c(C(=O)Nc2ccc(Cl)cc2)c1C,62.3*,?,41.5*,-20.3%,49.6,?
C=CCn1cc(CN2CCC(C(=O)Nc3ccc(Oc4cccnc4)cc3)CC2)c(C)n1,11.1,-13.8%,8.1,?,?,?
O=C1CCC(=O)N1CC(=O)N1CCCc2ccccc21,-11.8,15.0%,-4.0,16.6%,26.0,43.4%
Cn1c(=O)c2cn3c(c2n(C)c1=O)C(c1ccccc1)CC(c1ccccc1)=N3 (stereo unspecified),105.4*,8.7%,38.0*,11.1%,9.4,?
COc1ccc(CNC(=O)CN2CCC(NC(=O)c3ccc(OC)cc3)CC2)cc1,36.3,12.7%,-3.2,0.1%,1.0,-7.7%
CCS(=O)(=O)CCSc1nc2c(cc1C#N)CCCC2,18.2,?,12.0*,.,49.9,14.4%
CCCCCCCCCCCC(=O)[O][Sn]([CH2]CCC)([CH2]CCC)[O]C(=O)CCCCCCCCCCC,.,.,.,-2.0%,.,5.2%
O=C(N/N=C/C(Br)=C\c1ccccc1)c1cccs1,78.6*,?,73.5*,3.7µM*,-0.9,?
Cc1ccc(N2CCN(C(=O)c3cn(C)c4ccc(S(=O)(=O)N5CCC(C)CC5)cc4c3=O)CC2C)cc1 (stereo unspecified),.,.,.,.,2.8,.
CCCn1c(SC(C)C(=O)NCC2CCCO2)nc2sc3c(c2c1=O)CCC3 (stereo unspecified),.,-37.5%,.,?,-35.8,13.1µM*
COC(=O)c1cccc(Cn2c(Cl)c(/C=N/NC(=O)c3ccco3)sc2=O)c1,3.2,-21.0%,17.9*,8.28µM*,0.0,9.28µM*
c1ccc(OCCNc2ccn3nc(-c4ccco4)cc3n2)cc1,.,.,.,.,53.7,.
N#CCSc1nc2c(cc1C#N)CCCCCC2,9.1,?,-0.8,18.2%,-68.2*,-0.2%
CC(=O)N1N=C(c2ccc(C)cc2)OC1c1ccc(C)cc1 (stereo unspecified),23.3,13.9%,22.2*,69.0%,17.2,.
COc1cccc(C(=O)Nc2nc(C)cs2)c1,68.1*,8.1%,35.1*,84.6%,133.7,121.6%
NC(N)=NCC1COc2ccccc2O1 (stereo unspecified),.,.,.,2.13µM*,.,?
CCOc1ccc(Br)cc1CNCc1cccnc1,-9.1,23.1%,-0.8,?,29.5,-14.5%
O=C(CSc1ccc(Cl)cc1)Nn1cnnc1,-3.2,15.2%,-2.3,-15.9%,44.1,10.5%
CC(C)CC1OC(=O)C2=CCCCC21 (stereo unspecified),-9.3,.,7.6,.,.,.
SMILES,Shiga toxin inh,HCV inhibitor,CHX counter,Pf growth 96h,HCMV antiviral,Pf growth 48h
CCOC(=O)c1c(-c2ccccc2)csc1NC(=O)CSc1nc(C)cc(C)n1,-5.6,?,-5.0,?,-81.9*,13.1µM*
COc1ccc(N(C(=O)CNC(=O)c2cccs2)C(C(=O)NCC2CCCO2)c2ccccc2)c(OC)c1 (stereo unspecified),16.2,-1.8%,-2.4,-19.2%,-14.5,?
COc1cc(C(=C(CC(=O)O)C(=O)O)c2ccc3c(c2)OCO3)cc(OC)c1OC,.,13.7%,.,.,-36.9,.
O=C(CSc1nnc(-c2ccc(F)cc2)o1)N1CCCC1,33.6,-12.2%,16.4*,?,6.7,84.2%
C/C(=N\NC(=S)NCC(C)(C)C)c1cc(F)cc(F)c1O,18.1,4.7%,2.9,?,?,0.294µM*
CC1(C)Cc2ccccc2-c2nnc(-c3cccnc3)n21,-19.3,20.3%,-5.0,.,-22.2,2.33µM*
Cc1cc(=O)n(Cc2ccc(F)cc2Cl)c2c1c(C)nn2-c1ccccc1,.,.,.,.,1.7,.
CC1CCC(NC(=O)CCNC(=O)c2ccccc2)CC1 (stereo unspecified),10.9,15.5%,1.8,-3.6%,-23.2,3.0%
CC1CCN(C(=O)CN2CCSc3ccc(S(=O)(=O)N(C)C)cc32)CC1,.,.,.,.,-7.0,.
Cc1ccsc1C(=O)C1CCCN(Cc2cccn2-c2ccc(Cl)cn2)C1 (stereo unspecified),-10.4,?,-2.2,?,?,3.7µM*
COC(=O)C1(O)CC(c2ccccc2)C(C(=O)c2ccccc2)N1c1ccc(F)cc1 (stereo unspecified),.,.,.,.,-29.7,.
CCCCOc1ccc(CN2CCSCC2)cc1,42.1*,13.4%,29.5*,-20.9%,14.0,44.8%
CCCS(=O)(=O)N1CCC(C(=O)NCCOC)CC1,.,.,.,.,15.5,.
Cc1ccc(NC(=O)C2CCN(S(C)(=O)=O)CC2)c(C)c1,-10.1,6.9%,-2.5,?,-7.3,-3.0%
CC[C@]12c3[nH]c4cc(-c5ccco5)ccc4c3CCN1C(=O)[C@@H](CC(=O)NCCN1CCOCC1)C[C@@H]2C(=O)N1CCN(C(=O)C2CC2)CC1,.,9.1%,.,.,33.3,.
O=C(Nc1ccccc1)C1CCCN1C(=O)Nc1ccccc1[N+](=O)[O-] (stereo unspecified),-32.3,-13.7%,6.0,-30.2%,-61.5*,17.6%
Cn1c(=O)n(C)c2cc(N3CCCCC3)c(NC(=O)c3cccc(Cl)c3)cc21,-4.0,?,-2.1,?,0.0,10.4µM*
N#Cc1cccc(NCC(=O)Nc2cccc(S(=O)(=O)N3CCCCC3)c2)c1,.,?,.,?,-11.1,13.1µM*
CCCCn1c(N)c(N(C)C(=O)c2cn(-c3ccccc3)nc2-c2ccccc2)c(=O)[nH]c1=O,.,11.9%,.,?,-2.4,-28.6%
O=C(Nc1ccnn1C1CCN(Cc2ccc(CO)o2)CC1)c1ccc2c(c1)OCO2,-8.6,-4.1%,-0.6,24.9%,58.7,0.0%
CC(=O)c1c(C)[nH]c(C(=O)Nc2cccc(S(=O)(=O)N3CCOCC3)c2)c1C,0.4,?,5.9,-3.5%,147.1,-7.7%

# High-throughput results from PubChem BioAssay.
